Assay outcomes: PubChem, National Center for Advancing Translational Sciences (NCATS)
DT40 TDP1 CPT – DT40-hTDP1 cell growth loss with CPT; chicken DT40 Tdp1-/-;hTDP1 cells + 20 nM CPT, ATP luminescence, 48 h; AID 686979; Potency, µM (series often up to 46.2 µM), for inactives: top-dose activity change, negative = growth inhibition, usual class: inhibitors; 12% of 420,000 active; also: potency is read from the fitted curve at half-maximal effect; % is scaled to controls: 0 for no effect and ±100 for the full control effect; nearly all actives have a fitted effect of over 55% in size
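Cell growth measured by CellTiter-Glo luminescence after a minimum 48 h, 37 C compound exposure with 20 nM CPT in Tdp1-knockout DT40 cells stably expressing hTDP1, seeded 400/well; qHTS titration format.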
TDP1 cell noCPT – qHTS for Inhibitors of human tyrosyl-DNA phosphodiesterase 1 (TDP1): qHTS in cells in absence of CPT. DT40 Tdp1-/- hTDP1 cells, no CPT, ATP luminescence, 48 h. Potency, µM (top dose mostly 46.2 µM), without a hit: at the top dose activity change, negative = growth inhibition, hits mostly inhibitors. 15% of 420,000 active; also: potency is read from the fitted curve at half-maximal effect; % is scaled to controls: 0 for no effect and ±100 for the full control effect; nearly all actives have a fitted effect of over 55% in size
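Compound effects on proliferation are scored in DT40 Tdp1-/-;hTDP1 cells in the absence of CPT. ATP levels (CellTiter-Glo luminescence) are recorded after a ≥48 hr, 37 °C incubation.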
TGFb SMAD3 inh – blocks TGF-b signaling | 1.2% of 410,000 active | Potency, µM (highest dose often 46.1 µM), inactives show at the highest dose activity, negative = inhibition, most hits filed as inhibitors | AID 588855 | HepG2 CAGA-GFP TGF-b/SMAD3 reporter, GFP fluorescence, 18 h; TGF-beta stimulated, 500 pg/mL final; also: potency is read from the fitted curve at half-maximal effect; % is scaled to controls: 0 for no effect and ±100 for the full control effect; nearly all actives have a fitted effect of over 65% in size
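First, reporter cells (HEPG2 CAGA-GFP) rested 2 h at 37 degrees C. Next, compounds were pinned in and TGF-beta added to 500 pg/mL final. After 18 h, GFP was imaged per cell and summed per well.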
HepG2 viability – HepG2 cytotoxicity, counter-screen for TGF-b inhibitors | HepG2 CAGA-GFP viability, ATP luminescence, 18 h | 0.76% of 410,000 active | Potency, µM (top dose mostly 46.1 µM), inactives show at the highest dose activity change, negative = cytotoxicity, actives largely listed as cytotoxic; also: potency is read from the fitted curve at half-maximal effect
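HepG2 CAGA-GFP cells (1000/well, DMEM with 1% FBS) received compound, then TGF-beta at 500 pg/mL final, and were incubated 18 hours at 37 degrees C. Viability was read by CellTiter-Glo luminescence. Media-only wells were set as complete cell-killing and DMSO as no toxicity.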
ASM inhibitor – inhibitors of human secretory acid sphingomyelinase. placental ASM, HMU-PC fluorogenic substrate, 60 min. Potency, µM (highest dose often 57.5 µM), without a hit: top-dose activity change, negative = inhibition, usual class: inhibitors. 0.006% of 340,000 active. AID 504937; also: potency is read from the fitted curve at half-maximal effect
Target sequence (P17405 47-631 limits assumed): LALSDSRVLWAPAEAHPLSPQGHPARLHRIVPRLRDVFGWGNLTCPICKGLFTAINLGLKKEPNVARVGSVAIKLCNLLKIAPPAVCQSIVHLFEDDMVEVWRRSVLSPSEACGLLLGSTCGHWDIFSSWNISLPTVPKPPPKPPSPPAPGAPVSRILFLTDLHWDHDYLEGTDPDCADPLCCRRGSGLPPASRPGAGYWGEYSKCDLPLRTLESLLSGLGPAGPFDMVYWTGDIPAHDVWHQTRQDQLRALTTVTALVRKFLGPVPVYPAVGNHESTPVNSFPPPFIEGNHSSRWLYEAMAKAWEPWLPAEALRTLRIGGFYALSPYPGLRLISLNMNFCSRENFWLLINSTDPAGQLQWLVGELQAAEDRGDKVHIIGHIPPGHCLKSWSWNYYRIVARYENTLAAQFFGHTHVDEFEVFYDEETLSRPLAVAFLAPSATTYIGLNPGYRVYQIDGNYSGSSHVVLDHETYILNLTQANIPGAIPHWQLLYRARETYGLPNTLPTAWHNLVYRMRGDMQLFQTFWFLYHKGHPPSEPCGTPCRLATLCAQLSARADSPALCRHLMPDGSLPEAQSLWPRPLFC
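Human placenta-derived ASM enzyme was preincubated with compound for 10 minutes at room temperature, then given fluorogenic substrate HMU-PC0 (9 uM final) for 60 minutes at 37 °C; a pH 10 stop preceded fluorescence reading at Ex 386/Em 447 nm.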
IL-1B inflam inh – inhibitors of inflammasome signaling (IL-1 beta secretion); THP-1 LPS/ATP IL-1B secretion, AlphaLISA, 16 h; active compounds read low; activity change, % at 57.5 µM; 4.7% of 360,000 active; AID 743279; in the data active = activity change below about -50%; inconclusive = mostly about -30% to -49%; also: % is scaled to controls: 0 for no effect and ±100 for the full control effect
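THP-1 cells pretreated 1 hr with compounds (up to 57.5 uM final), then stimulated with LPS (250 ng/mL final) plus ATP (1.25 mM final); secreted IL-1B measured by AlphaLISA after 16 hr, decreased signal indicating inhibition.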
An asterisk follows results filed as active; i = inactive; ? = inconclusive; . = not tested or not shown. Most compounds without a hit are left out; they make up all but 19% or so of the library. Unless noted, calls follow the shape of the dose curve; as a rule, active = well fitted curve in the direction sought with a large enough effect; inconclusive = small, poorly fitted or top-dose-only effect, or another doubt; inactive = no such curve, though single readings can be large; an effect the other way counts as inactive or inconclusive.

SMILES	DT40 TDP1 CPT	TDP1 cell noCPT	TGFb SMAD3 inh	HepG2 viability	ASM inhibitor	IL-1B inflam inh
CCOC(=O)/C(C#N)=C\c1cn(C)c2ccccc12	25%	-11%	3%	-1%	10%	2
Cc1c(C(=O)NCCSCc2ccc(F)cc2)cnn1-c1ccc(Cl)cc1	-13%	?	-1%	-17%	-1%	.
O=C(c1ccc2c(c1)N(Cc1ccc(F)cc1)CCS2)N1CCN(c2ccccc2)CC1	21µM*	23µM*	?	-51%	.	.
Cc1ccc(-c2noc(CNC(=O)c3ccccc3)n2)cc1	?	?	-4%	-4%	.	.
CC1(C(=O)NS(=O)(=O)c2cccc(Cl)c2)CCN1C(=O)CCc1cccs1 (configuration not stated)	-5%	-20%	-5%	-13%	.	20
CC(=O)c1cc2c(cc1N(C(=O)Cn1nnc3ccccc31)C(C(=O)NCCC(C)C)c1cccnc1)OCO2 (configuration not stated)	-13%	-21%	10%	-4%	27%	11
Cc1cc(C(=O)NNC(=O)COc2c(C)cc(Br)cc2C)n[nH]1	-3%	7%	-1%	-2%	?	41
CC(=O)c1cccc(NC(=O)c2cc(C)nc3c2c(C)nn3-c2cccc(Cl)c2C)c1	?	18µM*	-14%	0%	.	.
CC(C)CCNC(=O)c1cccc(S(=O)(=O)N2CCc3ccccc32)c1	15µM*	?	4%	-23%	0%	16
S=C(NCCc1ccccn1)Nc1cc(Cl)cc(Cl)c1	-27%	-16%	-23%	-3%	-2%	-77*
COc1cccc(CC2(CO)CCCN(Cc3ccc4c(c3)OCCO4)C2)c1 (configuration not stated)	?	?	8%	-16%	3%	-2
COCCNc1cc(C)nc2cc(-c3ccc(C)cc3)nn12	2%	-9%	-5%	-1%	257%	-7
O=C(Nc1ccccc1)c1nc[nH]c1C(=O)NCCCNC(=O)c1[nH]cnc1C(=O)Nc1ccccc1	?	15µM*	27%	1%	-1%	14
CC1CN(C(=O)c2cc(-c3ccc(Cl)s3)nc3ccccc23)CC(C)O1 (configuration not stated)	?	16µM*	-15%	-22%	.	-53*
Cn1cnc([N+](=O)[O-])c1Sc1nnc(-c2cccnc2)n1C	?	?	-12%	-6%	6%	-26
CCc1c(C)nc2ncnn2c1N1CCCC(C(=O)NCCc2ccccc2)C1 (configuration not stated)	?	21µM*	1%	-22%	0%	9
Cc1ccc(C)c(NC(=O)c2ccc3ccccc3n2)c1	?	?	19%	66%	-4%	26
O=C(Nc1ncc(Cc2cccc(Cl)c2)s1)c1ccc([N+](=O)[O-])cc1	?	8.2µM*	?	-20%	-4%	-19
CCN(CC)c1ccc(CN(C(=O)c2cc(=O)c3ccccc3o2)C2CCS(=O)(=O)C2)cc1 (configuration not stated)	16µM*	?	-11%	4%	.	.
Cc1nn(Cc2c(Cl)cccc2Cl)c(C)c1NC(=O)CCCn1nc([N+](=O)[O-])c(Cl)c1C	?	21µM*	18%	-12%	-1%	-7
COc1cc(-c2noc(-c3cc(C)[nH]n3)n2)cc(OC)c1OC	-20%	?	3%	-22%	.	.
CCCOc1cc(N(CC)CC)ccc1/C=C(/C#N)c1nc2ccc(C)cc2[nH]1	21µM*	13µM*	132%	-14%	?	-2
COc1cc(CCC(=O)NCc2ccc3c(c2)CCN3C(=O)c2ccccc2)cc(OC)c1OC	-16%	-25%	?	-25%	.	.
COC(=O)C1=CN(c2ccc(OC)cc2)C(N)=C(C#N)C1c1ccccc1F (configuration not stated)	10µM*	13µM*	.	.	.	25
O=C(O)/C=C/C(=O)N(Cc1ccccc1)Cc1ccco1	17%	18%	1%	4%	1%	38
SMILES	DT40 TDP1 CPT	TDP1 cell noCPT	TGFb SMAD3 inh	HepG2 viability	ASM inhibitor	IL-1B inflam inh
Cc1c(Cl)cccc1Nc1nn2c(=O)c3ccc(C(=O)NCCc4ccccc4)cc3nc2s1	8.2µM*	5.2µM*	-28%	-1%	.	.
CCC(=O)N1CCCc2cc(S(=O)(=O)CCC(=O)Nc3ccccc3C)ccc21	-15%	-27%	-5%	1%	5%	20
CCS(=O)(=O)c1ncc(N(Cc2ccccc2)Cc2ccco2)c(C(=O)Nc2ccccc2C)n1	-18%	-23%	12%	-15%	.	.
Cc1cccc(Cn2c(C)c(C)c3cc(C(=O)NCc4ccc(C)o4)ccc32)c1	?	?	?	-32%	.	.
CCNc1ccccc1CP(=O)(c1ccccc1)c1ccccc1O (configuration not stated)	?	2.6µM*	1%	-11%	1%	-5
COc1ccc(CN2C(=O)CCC2(C)c2nnnn2Cc2ccccc2)cc1OC (configuration not stated)	-2%	-1%	.	.	.	12
COCCN(C(=O)C(C)C)c1nnc(-c2ccc(C)cc2)s1	?	?	-3%	-10%	-1%	-22
COc1cc2c(cc1OC)C(COc1ccccc1OC)N(C(=O)CC(C)C)CC2 (configuration not stated)	?	18µM*	2%	-22%	.	.
Cc1nn(C)c(C)c1/C=C(/C(=O)C(C)C)n1cncn1	-1%	-2%	-9%	-7%	5%	0
COc1ccc(Cn2ccc3nc(C)c(C(=O)N4CCN(c5ccccc5OC)CC4)cc3c2=O)cc1	?	23µM*	1%	-3%	.	.
COc1cccc(CNC(=O)CN(C)S(=O)(=O)c2ccc3[nH]c4c(c3c2)CCCC4)c1	?	?	?	-39%	.	.
Cc1c2cnn(CC(=O)N3CCCCC3)c(=O)c2c(C)n1Cc1ccc(Cl)cc1	23µM*	23µM*	?	-14%	.	.
